Active and inactive are the calls of the source. Calls come from the whole dose curve; as a rule, active = well fitted curve in the direction sought with a large enough effect; inactive = no such curve, though single readings can be large or run the other way.

Chain of Alpha-galactosidase (Coffea arabica) (Q42656 whole entry, looked up): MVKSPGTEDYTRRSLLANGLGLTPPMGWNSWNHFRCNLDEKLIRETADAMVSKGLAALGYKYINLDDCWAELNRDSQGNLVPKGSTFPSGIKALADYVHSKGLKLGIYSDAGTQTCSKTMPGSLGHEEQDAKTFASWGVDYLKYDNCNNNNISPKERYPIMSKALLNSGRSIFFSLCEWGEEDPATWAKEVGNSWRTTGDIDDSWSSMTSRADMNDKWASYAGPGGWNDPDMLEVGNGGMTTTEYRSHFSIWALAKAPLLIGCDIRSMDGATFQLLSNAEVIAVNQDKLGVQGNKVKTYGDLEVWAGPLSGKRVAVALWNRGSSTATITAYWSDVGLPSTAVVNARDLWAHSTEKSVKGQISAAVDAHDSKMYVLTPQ

This test concerns the target Alpha-galactosidase (Coffea arabica) (UniProt Q42656). Kind of test: Counterscreen for Glucocerebrosidase Inhibitors: qHTS Assay for Coffee Bean alpha-Galactosidase at pH 5.9 (AID 998).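 Note: plate controls were uninhibited enzyme for no effect and no-enzyme basal signal for full effect.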 The note with it: coffee bean alpha-galactosidase enzyme assay; series mostly up to 76.9 µM; activity, negative = inhibition: at the top concentration. From the text:
NIH Chemical Genomics Center [NCGC]
NIH Molecular Libraries Screening Centers Network [MLSCN]
PI Name: Zheng, Wei [NIH]
Alpha-galactosidase is a homodimeric glycoprotein that hydrolyzes the terminal alpha-galactosyl moieties from glycolipids and glycoproteins. Deficiency of this enzyme results in Fabry Disease with progressive accumulation of globotriaosylceramide and other glycosphingolipids in vascular endothelial cells that causes renal failure, myocardial infarction and stroke, and premature death in patients. It has reported that the improper folding and trafficking of alpha-galactosidase resulted from the genetic mutations may account for a significant numbers of Fabry patients. […] We optimized this coffee bean alpha-galactosidase assay in 1536-well plate format as a counter-screen assay for identifying the selective small molecule inhibitors of other lysosomal enzymes.
NCGC Assay Protocol Summary:
This is a fluorogenic enzyme assay with 4-Methylumbelliferyl alpha-D-galactopyranoside as the substrate and green coffee bean […] (from Sigma-Aldrich) as the enzyme preparation. Upon the hydrolysis of this fluorogenic substrate, the resulting product, […]. 4-Methyllumbelliferone, can be excited at 365 nm and emits at 440 nm which can be detected by a standard fluorescence plate reader. Data were normalized to the controls for basal activity (without enzyme) and 100% activity (with enzyme). In the AC50 values were determined from concentration-response data modeled with the standard Hill equation.
Assay buffer: 50 mM citric acid, 0.005% Tween-20, pH 5.9. (pH 5.9 is an optimal condition for this enzyme assay.)
1536-well assay protocol for the coffee bean alpha-galactosidase:
(1) Add 2 ul/well of enzyme (2 nM final)
(2) Add 23 nL compounds in DMSO solution. The final titration was 0.7 nM to 77 uM.
(3) Add 1 ul of substrate (80 uM final)
(4) Incubate at room temperature for 20 min.
(5) Add 2 ul stop solution (1M NaOH and 1M Glycine mixture, pH 10)
(6) Detect the assay plate in a ViewLux plate reader (PerkinElmer) with Ex=365 nm and Em=440nm.
Keywords: Alpha-galactosidase, Fabry Disease, pharmacological chaperone, chaperone therapy, high throughput screening, alpha-galactosidase inhibitor, MLSMR, MLSCN, NIH Roadmap, qHTS and NCGC
On the technique in general: The purpose of a counterscreen is to sort out artefacts and off-target activity.
Consider `C[N+]1(C)CCC(OC(=O)C(c2ccccc2)c2ccccc2)CC1`, for which the “activity, negative = inhibition” value is 1.2% (inactive). Take `COc1ccc2c(c1)/C(=C/c1cnc[nH]1)C(=O)N2`: the “activity, negative = inhibition” value was 0.0439% (inactive). Take `NNC(N)=O`: the “activity, negative = inhibition” value was 4.31% (inactive). The same measure, in the same setting: then `CC(C)(C)c1cc(C=C(C#N)C#N)cc(C(C)(C)C)c1O`, with -4.2% (inactive); and `CN(N=O)c1cc(O)ccc1O`, with -0.896% (inactive). Consider `OCc1cnc[nH]1`, for which the “activity, negative = inhibition” value was 1.82% (inactive). As for `NCCCP(=O)(O)O`, the “activity, negative = inhibition” value was 2.47% (inactive). The same measure, in the same setting: then `NNC(=O)c1ccc(O)cc1`, with -1.24% (inactive); and `C[C@@H]1[C@@H]2Cc3ccc(O)cc3[C@@]1(C)CCN2CC1CC1`, with 5.13% (inactive). As for `COc1ccc2[nH]c3c(c2c1)CCNC3`, the “activity, negative = inhibition” value is -5.24% (inactive). As to `N#CC(C#N)=Cc1cc(O)c(O)c(O)c1`, the “activity, negative = inhibition” value is -2.33% (inactive). Still for that read-out and setting: to `CCCN(CCC)C1Cc2cc(OC)c(OC)cc2C1` belongs -0.511% (inactive); to `CCS(=O)(=O)Nc1cccc(C(=C2CCCCC2)c2cnc[nH]2)c1`, 3.72% (inactive); to `CP(=O)(O)C1=CCNCC1`, 3.18% (inactive). Consider `CN1CCc2cccc(Cl)c2CC1`, for which the “activity, negative = inhibition” value is -1.37% (inactive).

In the case of `C[C@H](N)CN1CCc2ccc(Br)cc21`, the “activity, negative = inhibition” value is 1.66% (inactive). Consider `CCCn1c(=O)c2[nH]c(C3CCCC3)nc2n(CCCOC(=O)c2ccc(S(=O)(=O)F)cc2)c1=O`, for which the “activity, negative = inhibition” value was 0.696% (inactive). On the same count and under the same terms, to `CC(=O)NBr` belongs 1.09% (inactive). Take `CN(N=O)c1ccc(O)c(O)c1`: the “activity, negative = inhibition” value was -3.11% (inactive).

For the molecule `NCCc1c[nH]c2ccc(C(N)=O)cc12`, the “activity, negative = inhibition” value is -1.81% (inactive). With `NC(=O)c1cc(N2CC2)c([N+](=O)[O-])cc1[N+](=O)[O-]`, the “activity, negative = inhibition” value was -2.23% (inactive). For `O=[N+]([O-])c1ccc2nc(N3CCNCC3)ccc2c1`, the “activity, negative = inhibition” value is -2.5% (inactive).

Consider `C[C@@H]1O[C@H](C[N+](C)(C)C)CS1`, for which the “activity, negative = inhibition” value was -0.36% (inactive). Turning to `c1ccc2cc(CC3=NCCN3)ccc2c1`, the “activity, negative = inhibition” value is 1.8% (inactive).

For `Clc1cc(I)cc(Cl)c1NC1=NCCN1`, the “activity, negative = inhibition” value was -3.13% (inactive).

For `CN1CCc2cc(O)cc3c2[C@H]1Cc1ccc(O)c(O)c1-3`, the “activity, negative = inhibition” value was -0.661% (inactive). The same measure, in the same setting: to `CNC(=O)OCC[N+](C)(C)C` belongs 0.632% (inactive); to `CCCN(CCC)CCc1c[nH]c2ccc(C(N)=O)cc12`, -1.85% (inactive). The same measure, in the same setting: to `C[N+]1(C)CCN(c2ccccc2)CC1` belongs -4.22% (inactive). Consider `NC(=O)COc1c(F)cc(SCCNS(=O)(=O)c2ccccc2)cc1F`, for which the “activity, negative = inhibition” value was 4.3% (inactive).

Take `C[N+](C)(C)CC#CCOC(=O)Nc1cccc(Cl)c1`: the “activity, negative = inhibition” value was 0.965% (inactive). Take `O=C1C=CC(=O)C=C1`: the “activity, negative = inhibition” value is 0.285% (inactive).

For `c1ccc2c(c1)[I+]c1ccccc1-2`, the “activity, negative = inhibition” value was 1.35% (inactive). Turning to `CCCN(CCC)[C@H]1CCc2c(F)ccc(O)c2C1`, the outcome was inactive. In the case of `NC(N)=NOCC[C@H](N)C(=O)O`, the “activity, negative = inhibition” value was -1.03% (inactive). Turning to `Clc1ccc(N2C[C@H]3CC[C@@H](C2)N3)nn1`, the “activity, negative = inhibition” value is 3.56% (inactive). The same measure, in the same setting: to `C[N+](C)(C)CC#CCN1CCCC1=O` belongs -1.06% (inactive).

For `Cc1[nH]c2ccc(O)cc2c1CCN`, the “activity, negative = inhibition” value was -0.556% (inactive). Regarding `CCCN(CCC)[C@@H]1CCc2cccc(O)c2C1`, the result was inactive. As to `O=S1(=O)N(CCN2CC=C(c3c[nH]c4cc(F)ccc34)CC2)c2cccc3c2N1CCC3`, the “activity, negative = inhibition” value is -7.25% (inactive).

The values are drawn from PubChem BioAssay (NCATS).
